High-throughput results from PubChem BioAssay.
MITF inh: blocks human microphthalmia-associated transcription factor | O75030 | AlphaScreen MITF homodimerization, bead proximity signal | inhibition, % at 2.6 µM | 0.91% of 650,000 active | AID 1259374; in the data active means inhibition above about 50%;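 further: 0% = vehicle wells with protein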
GPR151 activ: human GPR151 activation; PathHunter beta-arrestin GPR151 cells, luminescence; Q8TDV0; 1% of 650,000 active; AID 1508602; activation, % at 11.2 µM; in the data active means activation above about 4.9%;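 further: 0% = median of compound wells and 100% = cells with positive control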
Target sequence (Q8TDV0 whole entry, looked up): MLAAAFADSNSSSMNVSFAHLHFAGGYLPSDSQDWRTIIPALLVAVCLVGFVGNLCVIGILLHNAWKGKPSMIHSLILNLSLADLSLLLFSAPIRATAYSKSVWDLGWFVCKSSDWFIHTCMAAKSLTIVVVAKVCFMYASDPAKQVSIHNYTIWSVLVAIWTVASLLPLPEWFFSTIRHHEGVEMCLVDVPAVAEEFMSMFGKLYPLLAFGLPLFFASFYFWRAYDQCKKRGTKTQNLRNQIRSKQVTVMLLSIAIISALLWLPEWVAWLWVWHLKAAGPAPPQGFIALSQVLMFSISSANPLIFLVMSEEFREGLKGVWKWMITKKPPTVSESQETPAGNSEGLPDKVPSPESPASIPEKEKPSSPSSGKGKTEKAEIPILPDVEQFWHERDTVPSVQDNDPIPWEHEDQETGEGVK
TEAD-YAP block: TEAD-YAP interaction inhibition; inhibition, % at 9.12 µM; AID 1259422; 1.4% of 640,000 active; HEK-TIYL cells, TEAD-Gal4/YAP UAS-luciferase luminescence; in the data active means inhibition above about 32%;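 further: 0% = median of test compound wells and 100% = reference inhibitor wells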
FBW7 act: activators of human E3 ligase FBW7; Q969H0; AlphaScreen FBW7–phospho-cyclin E peptide binding, activator screen; normalized activity (activation), % at 26.1 µM; 0.13% of 650,000 active; AID 1259310; in the data active means normalized activity above about 1.9%;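 further: purified mutant Fbw7 with reduced substrate affinity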
Numbers without * were called inactive; . = not tested or not shown; ! = not confirmed by another sample. Hits are enriched below; roughly 3.5% of the tested compounds scored in any of these assays.

SMILES	MITF inh	GPR151 activ	TEAD-YAP block	FBW7 act
O=C(Nc1ccc(-c2nc3cc(NC(=O)c4ccco4)ccc3o2)cc1)c1ccco1	10	1	-24	0
Cc1nc2sc3c(c2c(=O)n1Cc1ccc(C(C)(C)C)cc1)CCCC3	9	2	19	0
Cc1cccc(/C=N\NC(=O)c2ccc([N+](=O)[O-])cc2)c1O	-7	-1	62*	-1
Cc1cccc(Nc2nc3nonc3nc2Nc2ccc(F)cc2)c1C	10	1	35*	0
O=S1(=O)Nc2c(ccc3cccnc23)-c2ccccc21	88*	4	60*	0
O=C1/C(=C/c2ccc(-c3ccc(Br)cc3)o2)C=C(c2ccccc2)N1c1cccc(I)c1	-2	1	-8	0
O=C(/C=C/c1ccc([N+](=O)[O-])cc1)N1CCCc2ccccc21	28	1	-7	0
O=c1/c(=C\c2ccc3c(c2)OCO3)sc2nc3ccccc3n12	6	0	38*	0
CC(C)OC(=O)c1cccc(C(=O)Oc2ccc3ccccc3c2)n1	-4	2	3	0
COc1cc(Nc2ccnc(-c3ccc(C(N)=O)cc3)n2)cc(OC)c1OC	14	-2	51*	0
COc1ccc(-c2nc(NCCCN3CCCC3=O)c3ncn(-c4ccccc4)c3n2)cc1	10	3	20	0
C=CCn1c(SCc2cccc(C)c2)nc2c1c(=O)[nH]c(=O)n2C	-7	-1	45*	0
COc1cccc(/C=N/Nc2ccc(C(=O)O)cc2)c1O	-15	-6	84*	0
N/C(=N\OC(=O)c1ccccc1F)c1ccccn1	18	-9	82*	1
COc1cncc(-c2cnc3c(Nc4cc(OC)c(OC)c(OC)c4)nccn23)c1	28	1	57*	0
CC(=O)c1nn(-c2ccc([N+](=O)[O-])cc2)cc1C(=O)c1cccs1	13	-1	-1	0
NNc1nc(-c2ccc(O)c(O)c2)cs1	103*	0	6	0
NNc1nncc2ccccc12	5	-1	37*!	1
C[C@@H]1CC[C@H]2[C@@H](C)C(O)O[C@@H]3OC4(C)CC[C@@H]1[C@]32OO4 (some centres undefined)	25	0	88*	0
O=C(Cc1c[nH]c2ccccc12)N/N=C/c1ccccc1Br	8	-1	2	0
Cn1c(-c2ccccc2)cn2cc(-c3ccccc3)nc12	-9	-2	100*	0
CC(=O)Nc1cc2nn(-c3ccccc3)nc2cc1C	-12	-7	50*	0
CC1(C)CC(=O)C2=C(C1)OC1=C(C(=O)CC(C)(C)C1)C2c1cc(C(C)(C)C)c(O)c(C(C)(C)C)c1	8	1	0	0
COc1cc(C(=O)NCCC(=O)NCCC(C)C)cc(OC)c1OC	3	0	2	0
CCn1c2ccccc2n2c(=O)n(CC(=O)Nc3cccc(C)n3)nc12	1	2	-1	0
SMILES	MITF inh	GPR151 activ	TEAD-YAP block	FBW7 act
CN(C)c1ccc(/C=N/Nc2ncnc3nc[nH]c23)cc1	-4	-1	60*	0
COc1ccc(S(=O)(=O)N(CCc2ccccc2)CC(=O)Nc2cc(Cl)ccc2OC)cc1	-3	3	14	0
COc1cc(-c2cnc3ccc(NCCCO)nn23)ccc1O	8	0	75*	0
CC(=O)Nc1ccc(Nc2cc(C)nc(Nc3nccc4ccccc34)n2)cc1	4	4	65*	0
CCOC(=O)CC1=C(C(=O)OCC)C(c2ccc(OC)c3ccccc23)C(C#N)=C(N)O1 (centres undefined)	1	1	4	0
O=C(Nc1cccs1)N1CCC(Cn2cnc3ccccc32)CC1	0	1	1	0
CCOC(=O)Cc1csc(N/N=C\c2ccc(C(F)(F)F)cc2)n1	14	-1	61*	0
CCOC(=O)c1c(NC(=O)COc2cccc(Br)c2)sc2c1CCCC2	-12	-1	10	0
Cc1ccc(-c2ncn(-c3ccc(Nc4ncc5ccc(-c6cn[nH]c6C)cc5n4)cc3)n2)cn1	4	0	43*	0
Cc1ccccc1NC(=O)Cc1nc(CSc2n[nH]c(N)n2)cs1	6	-2	4	0
Cn1cc(-c2cccc3cnc(NC4CCN(C(=O)N5CCCC5)C4)nc23)cn1 (centres undefined)	0	-1	39*	0
Cc1ccc(Cn2c(CN(C)Cc3ccccc3)nc3c2c(=O)n(C)c(=O)n3C)cc1	-18	0	-5	0
O=C1NC(=O)N(c2ccc([N+](=O)[O-])cc2)C(=O)/C1=C/c1ccco1	78*	0	-2	0
COc1ccc(CN2CCC(N3CCN(c4ccccc4F)CC3)CC2)c(OC)c1	49	0	8	0
N[C@@H](C(=O)N1CCCC(Nc2ccc3[nH]ncc3c2)C1)c1ccccc1 (some centres undefined)	12	-1	-2	0
Cc1cc(-c2ccc(N=Nc3ccc4c(S(=O)(=O)O)cc(S(=O)(=O)O)c(N)c4c3O)c(C)c2)ccc1N=Nc1ccc2c(S(=O)(=O)O)cc(S(=O)(=O)O)c(N)c2c1O	78*	0	.	0
COc1ccc(OCc2n(CC(=O)OC3CC(C)CCC3C(C)C)c3ccccc3[n+]2C)cc1 (centres undefined)	8	1	41*	0
CC(=O)c1ccc(NC(=O)[C@H](CSCc2ccccc2)N2Cc3ccccc3C2=O)cc1	-2	2	-9	1
O=C(/C=C/c1ccccc1)N1CCc2ccccc21	6	-6	66*	0
O=C(Nc1ccc(O)cc1)c1c(O)c2c([nH]c1=O)CCCC2	4	2	68*	0
CC1CCN(Cc2ccccc2CO)CC1	-1	0	-8	0
COc1ccc(C2/C(=C(\O)c3ccccc3)C(=O)C(=O)N2c2nc3ccccc3s2)c(OC)c1 (centres undefined)	18	0	20	0
O=C(Nc1nnc(C2CCCCC2)s1)C1CC1	7	1	1	0
Cn1c(=O)oc2cc(S(=O)(=O)N3CCc4ccccc43)ccc21	9	0	50*	0
CSc1ccc(CN2CCN(C(=O)c3ccc(-c4ccccc4)cc3)CC2)cc1	1	0	7	0
SMILES	MITF inh	GPR151 activ	TEAD-YAP block	FBW7 act
COc1cccc(/C=N/NC(=O)c2cc(-c3cccc([N+](=O)[O-])c3)n[nH]2)c1O	11	0	72*	0
CC(C)n1cnc2c(NCc3nc4ccccc4[nH]3)nc(Nc3ccccn3)nc21	0	1	85*	1
Cc1ccc(-n2c(=S)sc3c(=O)n(-c4ccccc4)c(SCc4ccc(Cl)cc4)nc32)cc1C	4	2	-2	0
CC(C)=CCCC(C)CCN1CCCCC1 (centres undefined)	8	0	1	0
O=C(COc1ccc(Cl)cc1Cl)Nc1ccccc1	6	1	36*	0
Cc1ccc(N2CCN(C(=O)Nc3ccccc3)CC2)nn1	0	-1	-3	0
C#C[C@]1(O)CC[C@H]2[C@@H]3CCC4=CC(=O)CC[C@@H]4[C@H]3CC[C@@]21C	26	0	.	0
